Shown are actives, neighbours in structure and some others; about 11% of the full set was active somewhere.
NPR1 antag: Natriuretic polypeptide receptor (hNpr1) antagonism - Primary qHTS | Atrial natriuretic peptide receptor 1 (Homo sapiens), P16066 | HEK293 hNpr1 GloSensor cGMP, ANP-stimulated luminescence | Potency, µM (series often up to 46.3 µM), for inactives: top-dose activity change, negative = inhibition, hits mostly inhibitors | actives 1.6% (n = 76,000); calls by dose curve; further: on the % scale 0 is the no-effect control and ±100 the full control effect; nearly all actives have a fitted effect of over 60% in size
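Compound pre-incubated 30 min at room temperature on GloSensor-loaded HEK293 cells stably carrying hNpr1 and the pGS-40F cGMP biosensor. Stimulation uses hNppA at 0.1 nM final; luminescence is taken at baseline and 20 min post-agonist.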
3T3 cytotox: Cytotoxic Profiling in NIH 3T3 Cell Line of Diverse Libraries Using Quantitative High-Throughput Screening. NIH 3T3 viability, CellTiter-Glo ATP luminescence, 48-72 h. Potency, µM (doses to about 96.7 µM), for the others: at the highest dose activity change, negative = cytotoxicity, hits mostly inhibitors. actives 4.3% (n = 94,000); further: on the % scale 0 is the no-effect control and ±100 the full control effect; nearly all actives have a fitted effect of over 55% in size
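NIH 3T3 cells at 400 cells/well received 23 nL of compound by pintool and were incubated 48 or 72 h at 37 °C. Viability was read as ATP-coupled CellTiter-Glo luminescence.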
HEK293 tox: Cytotoxic Profiling in HEK 293 Cell Line of Diverse Libraries Using Quantitative High-Throughput Screening. actives 6.6% (n = 94,000). Potency, µM (doses to about 115 µM), inactives show top-dose activity change, negative = cytotoxicity, usual class: inhibitors. HEK 293 viability, ATP luminescence (CellTiter-Glo), 48-72 h; further: on the % scale 0 is the no-effect control and ±100 the full control effect; nearly all actives have a fitted effect of over 60% in size
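CellTiter-Glo luminescence (cellular ATP) was read after 48 or 72 hr of compound exposure at 37 degree Celsius. Cells were HEK 293 plated at 250 cells/well.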
Luciferase inh: Firefly luciferase inhibition profiling of diverse chemical library using quantitative high-throughput screening; purified P. pyralis luciferase, luminescence, biochemical; Potency, µM (titrated, usually from 115 µM), actives largely listed as inhibitors; actives 2.5% (n = 76,000); AID 1347043, 2019; further: on the % scale 0 is the no-effect control and ±100 the full control effect; nearly all actives have a fitted effect of over 65% in size
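FLuc 10nM, D-luciferin 10uM, ATP 10uM, Mg acetate 10mM, Tris acetate pH 7.5, Tween/BSA; cpd qHTS; enzyme added last; CCD luminescence.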
Npr1 antag conf: Natriuretic polypeptide receptor (hNpr1) antagonism - Confirmation. AID 1347044, 2019. shares compounds with NPR1 antag. HEK293 hNpr1 cGMP GloSensor luminescence, ANP-stimulated. actives 76% (n = 1,400). Potency, µM (doses to about 57.6 µM), without a hit: at the highest dose activity change, negative = inhibition, hits mostly inhibitors; calls by dose curve; further: nearly all actives have a fitted effect of over 70% in size
Npr2 selectivity: Natriuretic polypeptide receptor (hNpr2) antagonism - Subtype selectivity assay; HEK293 hNpr2 GloSensor cGMP luminescence, CNP-stimulated; Potency, µM (top dose mostly 57.6 µM), for the others: at the top dose activity change, negative = inhibition, hits mostly inhibitors; AID 1347046, 2019; actives 67% (n = 1,400); shares compounds with NPR1 antag; calls by dose curve; further: nearly all actives have a fitted effect of over 70% in size
FLuc inh counter: Natriuretic polypeptide receptor (hNpr1) antagonism - Confirmation firefly luciferase (FLuc) inhibition counterscreen | shares compounds with NPR1 antag | actives 0.7% (n = 1,400) | AID 1347047, 2019 | Potency, µM (titrated, usually from 57.6 µM), for inactives: top-dose activity change, negative = inhibition, most hits filed as inhibitors | purified FLuc enzyme, luminescence, Km substrate; further: series mostly up to about 58 µM; 0% is about no effect
GloSensor ctrl: Natriuretic polypeptide receptor (hNpr1) antagonism - Counterscreen GloSensor control cell line; shares compounds with NPR1 antag; HEK293 GloSensor cGMP, SNP-stimulated, luminescence; Potency, µM (titrated, usually from 57.6 µM), without a hit: at the top dose activity change, negative = inhibition, most hits filed as inhibitors; actives 69% (n = 1,400); AID 1347051, 2019; calls by dose curve; further: on the % scale 0 is the no-effect control and ±100 the full control effect; nearly all actives have a fitted effect of over 70% in size
An asterisk follows results filed as active; i = inactive; ? = inconclusive; nt = not tested or not shown; [ ] = another dose, or the depositor's remark. Unless noted, the call rests on the fitted dose curve; in most records, active means well fitted curve in the direction sought with a large enough effect; inconclusive means small, poorly fitted or top-dose-only effect, or another doubt; inactive means no such curve, though single readings can be large; an effect the other way counts as inactive or inconclusive. Potency means the concentration at half of the fitted maximal effect.

SMILES | NPR1 antag | 3T3 cytotox | HEK293 tox | Luciferase inh | Npr1 antag conf | Npr2 selectivity | FLuc inh counter | GloSensor ctrl
O=C(Nc1ccc(F)cc1)C1CCc2nc(N3CCN(C(=O)C4CCC4)CC3)sc2C1 (stereo not drawn) | 3.5µM* | ? | 10µM* | i | 7.7µM* | 11µM* | -20% | 9.7µM*
O=C(NC1CCCCC1)N[C@H]1CO[C@H]2[C@@H]1OC[C@@H]2n1cc(-c2ccccn2)nn1 | -3%[70.6 µM] | -18%[138 µM] | -18%[172 µM] | i | nt | nt | nt | nt
O=C(c1ccc2c(c1)OCO2)N1CCCN(c2cc(-c3ccc(Br)cc3)[nH]n2)CC1 | 18µM* | ? | ? | i | 24µM* | 24µM* | 2% | 31µM*
O=C1[C@@H]2C[C@@H](CN2Cc2ccc(C(F)(F)F)cc2)Oc2ccccc2N1Cc1cccnc1 | -28% | ? | 35µM* | i | ? | -18% | -9% | -1%
CC(C)[S+](=O)([O-])NCCNC(=O)c1cccc(-c2ccsc2)c1 | nt | -23% | ? | nt | nt | nt | nt | nt
COC(=O)c1ccc2nc(C[C@@H]3C[C@@H](C(C)C)[C@H](CNC(=O)CCCC(=O)O)C=C3C)[nH]c2c1 | 8% | -7% | ? | i | nt | nt | nt | nt
O=C(C1CCC1)N1CCC(c2nc(-c3ccc4nc[nH]c4c3)no2)CC1 | -2% | ? | ? | i | nt | nt | nt | nt
Cc1ccc(-c2cc3c(=O)n(CCNC(=O)c4nn(C)c5ccccc45)ccn3n2)cc1C | -6% | -11% | -1% | ? | nt | nt | nt | nt
COc1cccc(-c2c(C(=O)N3CCN(C)CC3)nc3sccn23)c1 | nt | 1% | -1% | nt | nt | nt | nt | nt
COc1ccc(N2CCN(c3nc(C(=O)NCc4ccc(C)cc4)cs3)CC2)cc1 | 4.5µM* | -22% | 28µM* | i | 7.7µM* | 11µM* | 1% | 8.6µM*
O=C(CN1CCCc2nc(-c3ccncc3)ncc2C1=O)N1CCc2ccccc2C1 | 8.9µM* | ? | 35µM* | i | 12µM* | 15µM* | 2% | 15µM*
COc1ncccc1-c1cnc2[nH]cc(CC(=O)Nc3cccc(Cl)c3)c2c1 | ? | ? | 32µM* | i | 40µM* | ? | 1%[86.2 µM] | 44µM*
COC1CCCN(c2cc(-c3ccsc3)nc3c(C)noc23)C1 (stereo not drawn) | -1%[70.6 µM] | ? | ? | i | nt | nt | nt | nt
N#Cc1ccc(C(=O)N2CCOCCNC(=O)[C@@H]3CCC[C@@H]32)cc1 | 1% | -16% | 1% | i | nt | nt | nt | nt
Cc1cc(CNC(=O)c2cc(C(C)C)nn2C)c2[nH]c(C)c(C)c2c1 | 7.1µM* | ? | 40µM* | i | 6.9µM* | 6.9µM* | -2% | 4.8µM*
O=C(NCc1cccs1)C1CCc2sc(C(=O)N3CCCCCC3)cc2C1 (stereo not drawn) | -21% | ? | ? | i | nt | nt | nt | nt
COc1ccc(CN2CCc3nc(C(=O)Nc4ccc(Cl)cc4)oc3CC2)cc1OC | 6.3µM* | ? | ? | i | 9.7µM* | 11µM* | 0% | 7.7µM*
O=S(=O)(c1ccc(F)cc1)N1CCOC[C@H](Oc2ccc(C(F)(F)F)cn2)C1 | ? | ? | ? | i | nt | nt | nt | nt
CCOc1ccccc1C1NC(=O)N(CC(=O)Nc2cccc(C(F)(F)F)c2)C2=C1C(=O)OC2 (stereo not drawn) | ? | 45µM* | ? | i | ? | -27% | -9% | ?
CC(=O)N1CCc2cc(S(=O)(=O)NCCCC(=O)N3CCC(CCOc4ccccc4)C3)ccc21 (stereo not drawn) | 5.6µM* | ? | ? | i | 5.4µM* | 6.1µM* | 7% | 4.8µM*
Cc1cccc(-n2ncc3c2CCCC3NC(=O)CCC(F)(F)F)c1C (stereo not drawn) | ? | -27% | ? | i | 24µM* | ? | 2% | 24µM*
Cn1ncc2c(C(=O)Nc3cccc(F)c3)cc(-c3ccc(C(F)(F)F)cc3)nc21 | nt | -17% | i | nt | nt | nt | nt | nt
O=C(Cc1ccccc1F)N1CC(Oc2ccc(-c3noc(-c4cccnc4)n3)cc2)C1 | -29% | -2% | -43% | i | 22µM* | 22µM* | -14% | 22µM*
O=C(NCCc1ccccc1)C1CCN(Cc2ccccc2-c2ccccc2F)CC1 | nt | -21% | ? | nt | nt | nt | nt | nt
O=C(Nc1ccc(F)c(Cl)c1)C1=NO[C@@H]2CN(Cc3cccnc3)C[C@H]12 | 28µM* | ? | ? | i | 35µM* | 35µM* | -3%[86.2 µM] | 31µM*
SMILES | NPR1 antag | 3T3 cytotox | HEK293 tox | Luciferase inh | Npr1 antag conf | Npr2 selectivity | FLuc inh counter | GloSensor ctrl
Cn1ncc2c(C(=O)NC3CCCCC3)cc(-c3ccc(C(F)(F)F)cc3)nc21 | nt | -26% | -12% | nt | nt | nt | nt | nt
O=C(Nc1ccc(F)c(Cl)c1)C1CCc2sc(C(=O)N3CCOCC3)cc2C1 (stereo not drawn) | 8.9µM* | ? | 28µM* | i | 11µM* | 12µM* | 4% | 9.7µM*
Cn1nccc1-c1ncc2c(n1)OCCN(Cc1ccc(F)cc1F)C2=O | 35µM* | ? | ? | i | 35µM* | 35µM* | 5%[86.2 µM] | 40µM*
CC(=O)NCc1nnc2n1C(C(=O)NCc1ccccc1Cl)CC2 (stereo not drawn) | nt | ? | -39%[172 µM] | nt | nt | nt | nt | nt
COc1ccc2c(c1)C(COCc1ccccc1)=CC(C)(C)CO2 | nt | -27% | ? | nt | nt | nt | nt | nt
COc1cc(NC(=O)c2cc3n(n2)CC(c2ccc(Br)cc2)OC3)cc(OC)c1OC (stereo not drawn) | ? | ? | ? | i | ? | -25% | -3% | -19%
O=C(NC1CCCCC1)O[C@@H]1CO[C@H]2[C@@H]1OC[C@@H]2Nc1nccc(-c2cccs2)n1 | 10µM* | 112µM* | ? | i | 5µM* | 7.9µM* | 4%[86.2 µM] | 7µM*
COc1ncccc1-c1nccc2c(=O)cc(N(C)C3CCOCC3)oc12 | -4%[70.6 µM] | ? | -18%[172 µM] | i | nt | nt | nt | nt
COc1ccc(CN2CCOC[C@H]2c2ncc(-c3ccc(C)cc3)[nH]2)cc1 | -26%[70.6 µM] | 100µM* | ? | i | -29%[86.2 µM] | ? | 1%[86.2 µM] | -22%[86.2 µM]
Cc1ccc(C(=O)N2CCN(CCn3nc4n(c3=O)CCCC4)CC2)cc1 | nt | -10% | -12% | nt | nt | nt | nt | nt

Screening results: PubChem, National Center for Advancing Translational Sciences (NCATS)
